In PubChem BioAssay (NCATS):
Several values for one entry are separate records, joined by “and”; a condition that tells them apart may be missing. Identical values can stand only once. Records with an inconclusive call do not appear. The source holds several records for some structures; these can differ, active in one and inactive in another. Activity calls are given as the source filed them. Calls follow the shape of the dose curve; as a rule, active = well fitted curve in the direction sought with a large enough effect; inconclusive = small, poorly fitted or top-dose-only effect, or another doubt; inactive = no such curve, though single readings can be large; an effect the other way counts as inactive or inconclusive.

Experiment: Viability qHTS for spleen associated tyrosine kinase inhibitor (SYKi) drug resistant MV4-11 cells (AID 1963824); also: nearly all actives have a fitted effect of over 35% in size
Details: SYKi-resistant MV4-11 viability, CellTiter-Glo, 72 h; series mostly up to 45 µM
In short: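 CellTiter-Glo luminescence, read 10 min after reagent addition, reports viability after a 72 hr compound exposure. Cells are an MV4-11 line made resistant to SYK inhibition, seeded at 500 per well onto compound-containing plates.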
Potency is read from the fitted curve at half-maximal effect.

SMILES	Potency	viability, % of control
Clc1cccc(C(c2ccc3nc[nH]c3c2)n2ccnc2)c1 (stereo not given)	inactive and 18.6 µM (active)	
Cc1[nH]cnc1-c1ccc(Cl)cc1	inactive	
NS(=O)(=O)c1ccc(Cc2c(-c3cccc(-c4ccccc4)c3)nn(-c3nc(C(=O)O)cs3)c2CC2CC2)cc1	10.5 µM (active)	
COc1c2occc2c(OC)c2c(=O)cc(C)oc12	inactive	
C[n+]1c2cc(N)ccc2cc2ccc(N)cc21 (tested in a mixture with another compound)	1.88 µM (active)	
C[C@]12CCC(=O)C=C1C=C[C@@H]1[C@@H]2CC[C@@]2(C)[C@H]1CC[C@@]21CCC(=O)O1	inactive	
CC(CNC1CCCCC1)OC(=O)c1ccccc1 (stereo not given)	inactive	
C[n+]1cc2c3c(ccc2c2ccc4cc5c(cc4c21)OCO5)OCO3	1.3 µM (active)	
CNC(=O)[C@H]1O[C@@H](n2cnc3c(NCc4cccc(I)c4)nc(Cl)nc32)[C@H](O)[C@@H]1O	8.33 µM (active)	
CC1CCc2c(N3CCC(O)CC3)c(F)cc3c(=O)c(C(=O)O)cn1c23 (stereo not given)	inactive	
C#C[C@]1(O)CC[C@H]2[C@@H]3CCC4=CC(=O)CC[C@@H]4[C@H]3CC[C@@]21CC	9.34 µM (active)	
CN1CC[C@@H](NC(=O)Nc2ccc(C#N)cc2)C[C@@H]1c1nc2ccccc2[nH]1	18.6 µM (active)	
Nc1ncccc1-c1nc2ccc(-c3ccccc3)nc2n1-c1ccc(C2(N)CCC2)cc1	5.25 µM (active)	
COc1ccc2nc(SCc3ncc(C)c(OC)c3C)[nH]c2c1	inactive	
CC(C)(C)NCC(O)COc1ccccc1OCC1CCCO1 (stereo not given)	0.015 µM (active)	
Nc1cc(-c2ccncc2)c[nH]c1=O	inactive	
CC(C)n1ncnc1-c1cn2c(n1)-c1ccc(O[C@@H](C)C(N)=O)cc1OCC2	4.68 µM (active)	
O=c1[nH]cnc2nc[nH]c12	inactive	
Cc1c(-c2c(-c3ccc(F)o3)sc3ncnc(O[C@@H](Cc4ccccc4OCc4ccnn4CC(F)(F)F)C(=O)O)c23)ccc(OCCN2CCN(C)CC2)c1Cl	0.0132 µM (active)	
CC1=C(/C=C/C(C)=C/C=C/C(C)=C/C(=O)Nc2ccc(O)cc2)C(C)(C)CCC1	2.66 µM (active) and 7.42 µM (active)	

SMILES	Potency	viability, % of control
CCC(C(=O)OCCN(CC)CC)c1ccccc1 (stereo not given)	inactive	
COc1cc(N)c(Cl)cc1C(=O)NC1CCN(CCCOc2ccc(F)cc2)CC1OC (stereo not given)	23.7 µM (active)	
CC(C)C(C)(C)C(C)(C)C(C)(C)S	5.45 µM (active)	
CCN1CCN(Cc2ccc(NC(=O)c3ccc(C)c(/C=C/c4cnc5[nH]ccc5c4OC)c3)cc2C(F)(F)F)CC1	20.6 nM (active) and 83.3 nM (active)	
CC/C(=C(\c1ccccc1)c1ccc(OCCN(C)C)cc1)c1ccccc1	10.8 µM (active) and 18.8 µM (active)	
CC(C)c1c(C(=O)Nc2ccccc2)c(-c2ccccc2)c(-c2ccc(F)cc2)n1CC[C@@H](O)C[C@@H](O)CC(=O)O	2.11 µM (active) and 1.09 µM (active) and 910 nM (active)	
Cc1ccc(-c2nn(C(C)(C)CNC(=O)c3ccncc3)c3ncnc(N)c23)cc1	6.61 µM (active)	
CNC(=O)CCc1cc(-c2ccc(-c3ccc(C(F)(F)F)cc3)cc2)n(-c2ccc(N3CCNCC3)cc2)n1	2.09 µM (active)	
CC(=O)[C@H]1CC[C@H]2[C@@H]3C[C@H](C)C4=CC(=O)CC[C@]4(C)[C@H]3[C@@H](O)C[C@]12C	23.7 µM (active)	
Oc1ccc(Cl)cc1Sc1cc(Cl)ccc1O	15 µM (active)	
Cc1c[nH]c2nc(Nc3ccc(N4CCN(C)CC4)c(F)c3)nc(-c3cccc(CC#N)c3)c12	0.0059 µM (active)	
CS(=O)(=O)c1ccc(-c2nnc(/C=C/c3nnc(-c4ccc(C#N)cc4)o3)n2-c2ccccc2Cl)nc1	14.8 µM (active)	
c1cnc(N2CCN(Cc3ccc4c(c3)OCO4)CC2)nc1	inactive	
C/C(=C(\CCOP(=O)(O)O)SC(=O)c1ccccc1)N(C=O)Cc1cnc(C)nc1N		78.4% [at 4.97 µM] (inactive)
CC(C)[C@H](CO)Nc1nc(Nc2ccc(C(=O)O)c(Cl)c2)c2ncn(C(C)C)c2n1	16.6 µM (active)	
C=CCSCC1Nc2cc(Cl)c(S(N)(=O)=O)cc2S(=O)(=O)N1 (stereo not given)	10.6 µM (active)	
CNCCn1c(=O)c2cc(OC)c(OC)cc2c2cnc3cc4c(cc3c21)OCO4	0.0121 µM (active)	
O[C@@H](c1cc(C(F)(F)F)nc2c(C(F)(F)F)cccc12)[C@H]1CCCCN1	9.44 µM (active)	
CCCC(=O)Nc1ccc(O)c(C(C)=O)c1	inactive	
COc1cc(Cc2cnc(N)nc2N)cc(OC)c1OC	inactive	

Experiment: Cellular viability qHTS for adrenocortical cancer (ACC) cell line SW-13 (AID 1963989); also: nearly all actives have a fitted effect of over 65% in size;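 as to activity (max response): cells grown in serum-free medium with ITS supplement; % is scaled to controls: 0 for no effect and ±100 for the full control effect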
Details: SW-13 ACC cells viability, CellTiter-Glo, 48 h; activity (max response): stronger effect = lower value
In short: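 IC50 and maximal-response values come from four-parameter logistic fits of titration data. SW-13 cells in serum-free medium received compounds (up to 46 uM final) for 48 h before CellTiter-Glo luminescence.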

SMILES	activity (max response)	Potency
Clc1cccc(C(c2ccc3nc[nH]c3c2)n2ccnc2)c1 (stereo not given)	10.9% (inactive) and -12.2% (inactive)	
Cc1[nH]cnc1-c1ccc(Cl)cc1	8.54% (inactive)	
NS(=O)(=O)c1ccc(Cc2c(-c3cccc(-c4ccccc4)c3)nn(-c3nc(C(=O)O)cs3)c2CC2CC2)cc1		31.6 µM (active)
COc1c2occc2c(OC)c2c(=O)cc(C)oc12	12.7% (inactive)	
C[n+]1c2cc(N)ccc2cc2ccc(N)cc21 (tested in a mixture with another compound)		2.31 µM (active)
C[C@]12CCC(=O)C=C1C=C[C@@H]1[C@@H]2CC[C@@]2(C)[C@H]1CC[C@@]21CCC(=O)O1	8.87% (inactive)	
CC(CNC1CCCCC1)OC(=O)c1ccccc1 (stereo not given)	-5.58% (inactive)	
C[n+]1cc2c3c(ccc2c2ccc4cc5c(cc4c21)OCO5)OCO3		2.24 µM (active)
CNC(=O)[C@H]1O[C@@H](n2cnc3c(NCc4cccc(I)c4)nc(Cl)nc32)[C@H](O)[C@@H]1O	2.68% (inactive)	
CC1CCc2c(N3CCC(O)CC3)c(F)cc3c(=O)c(C(=O)O)cn1c23 (stereo not given)	-4.15% (inactive)	
C#C[C@]1(O)CC[C@H]2[C@@H]3CCC4=CC(=O)CC[C@@H]4[C@H]3CC[C@@]21CC	-2.48% (inactive) and -7.29% (inactive)	
CN1CC[C@@H](NC(=O)Nc2ccc(C#N)cc2)C[C@@H]1c1nc2ccccc2[nH]1	-1.78% (inactive)	
Nc1ncccc1-c1nc2ccc(-c3ccccc3)nc2n1-c1ccc(C2(N)CCC2)cc1		25.1 µM (active)
COc1ccc2nc(SCc3ncc(C)c(OC)c3C)[nH]c2c1	3.67% (inactive)	
CC(C)(C)NCC(O)COc1ccccc1OCC1CCCO1 (stereo not given)	-5.68% (inactive)	
Nc1cc(-c2ccncc2)c[nH]c1=O	2.68% (inactive)	
CC(C)n1ncnc1-c1cn2c(n1)-c1ccc(O[C@@H](C)C(N)=O)cc1OCC2	-4.9% (inactive)	
O=c1[nH]cnc2nc[nH]c12	10.3% (inactive)	
Cc1c(-c2c(-c3ccc(F)o3)sc3ncnc(O[C@@H](Cc4ccccc4OCc4ccnn4CC(F)(F)F)C(=O)O)c23)ccc(OCCN2CCN(C)CC2)c1Cl		0.199 µM (active)
CC1=C(/C=C/C(C)=C/C=C/C(C)=C/C(=O)Nc2ccc(O)cc2)C(C)(C)CCC1		1.84 µM (active)

SMILES	activity (max response)	Potency
CCC(C(=O)OCCN(CC)CC)c1ccccc1 (stereo not given)	4.88% (inactive)	
COc1cc(N)c(Cl)cc1C(=O)NC1CCN(CCCOc2ccc(F)cc2)CC1OC (stereo not given)	-12.2% (inactive)	
CC(C)C(C)(C)C(C)(C)C(C)(C)S	7.64% (inactive)	
CCN1CCN(Cc2ccc(NC(=O)c3ccc(C)c(/C=C/c4cnc5[nH]ccc5c4OC)c3)cc2C(F)(F)F)CC1		3.16 µM (active)
CC/C(=C(\c1ccccc1)c1ccc(OCCN(C)C)cc1)c1ccccc1		6.31 µM (active)
CC(C)c1c(C(=O)Nc2ccccc2)c(-c2ccccc2)c(-c2ccc(F)cc2)n1CC[C@@H](O)C[C@@H](O)CC(=O)O	-20.9% (inactive) and -15.4% (inactive)	
Cc1ccc(-c2nn(C(C)(C)CNC(=O)c3ccncc3)c3ncnc(N)c23)cc1		8.91 µM (active)
CNC(=O)CCc1cc(-c2ccc(-c3ccc(C(F)(F)F)cc3)cc2)n(-c2ccc(N3CCNCC3)cc2)n1		3.98 µM (active)
CC(=O)[C@H]1CC[C@H]2[C@@H]3C[C@H](C)C4=CC(=O)CC[C@]4(C)[C@H]3[C@@H](O)C[C@]12C	8.53% (inactive)	
Oc1ccc(Cl)cc1Sc1cc(Cl)ccc1O		3.26 µM (active)
Cc1c[nH]c2nc(Nc3ccc(N4CCN(C)CC4)c(F)c3)nc(-c3cccc(CC#N)c3)c12		2.24 µM (active)
CS(=O)(=O)c1ccc(-c2nnc(/C=C/c3nnc(-c4ccc(C#N)cc4)o3)n2-c2ccccc2Cl)nc1	-6.81% (inactive)	
c1cnc(N2CCN(Cc3ccc4c(c3)OCO4)CC2)nc1	6.56% (inactive)	
C/C(=C(\CCOP(=O)(O)O)SC(=O)c1ccccc1)N(C=O)Cc1cnc(C)nc1N	11.3% (inactive)	
CC(C)[C@H](CO)Nc1nc(Nc2ccc(C(=O)O)c(Cl)c2)c2ncn(C(C)C)c2n1	10.6% (inactive)	
C=CCSCC1Nc2cc(Cl)c(S(N)(=O)=O)cc2S(=O)(=O)N1 (stereo not given)	6.34% (inactive)	
CNCCn1c(=O)c2cc(OC)c(OC)cc2c2cnc3cc4c(cc3c21)OCO4		0.0422 µM (active)
O[C@@H](c1cc(C(F)(F)F)nc2c(C(F)(F)F)cccc12)[C@H]1CCCCN1		16.4 µM (active)
CCCC(=O)Nc1ccc(O)c(C(C)=O)c1	10.4% (inactive)	
COc1cc(Cc2cnc(N)nc2N)cc(OC)c1OC	-3.43% (inactive)	
